Results on 4 compounds are retold here after ChEMBL document CHEMBL3988442, “University of Dundee, Small-Polar-MMV Screening Library” (2021).

Holding throughout (set-up): scale not given: direction of the effect not stated beside the values
The target in assay [1] is Protein translocase subunit SecA (Escherichia coli (strain K12)) (UniProt P10408). As to the kind of experiment: Assay to Identify E. coli SecA ATPase Inhibitors. The assay is classed as functional. The following applies: 30 µM.
Assay [2] deals with T1, Ubiquitin-activating enzyme e1, putative (Leishmania donovani (strain BPK282A1)) (UniProt E9BSI1).
T1 sequence (whole entry): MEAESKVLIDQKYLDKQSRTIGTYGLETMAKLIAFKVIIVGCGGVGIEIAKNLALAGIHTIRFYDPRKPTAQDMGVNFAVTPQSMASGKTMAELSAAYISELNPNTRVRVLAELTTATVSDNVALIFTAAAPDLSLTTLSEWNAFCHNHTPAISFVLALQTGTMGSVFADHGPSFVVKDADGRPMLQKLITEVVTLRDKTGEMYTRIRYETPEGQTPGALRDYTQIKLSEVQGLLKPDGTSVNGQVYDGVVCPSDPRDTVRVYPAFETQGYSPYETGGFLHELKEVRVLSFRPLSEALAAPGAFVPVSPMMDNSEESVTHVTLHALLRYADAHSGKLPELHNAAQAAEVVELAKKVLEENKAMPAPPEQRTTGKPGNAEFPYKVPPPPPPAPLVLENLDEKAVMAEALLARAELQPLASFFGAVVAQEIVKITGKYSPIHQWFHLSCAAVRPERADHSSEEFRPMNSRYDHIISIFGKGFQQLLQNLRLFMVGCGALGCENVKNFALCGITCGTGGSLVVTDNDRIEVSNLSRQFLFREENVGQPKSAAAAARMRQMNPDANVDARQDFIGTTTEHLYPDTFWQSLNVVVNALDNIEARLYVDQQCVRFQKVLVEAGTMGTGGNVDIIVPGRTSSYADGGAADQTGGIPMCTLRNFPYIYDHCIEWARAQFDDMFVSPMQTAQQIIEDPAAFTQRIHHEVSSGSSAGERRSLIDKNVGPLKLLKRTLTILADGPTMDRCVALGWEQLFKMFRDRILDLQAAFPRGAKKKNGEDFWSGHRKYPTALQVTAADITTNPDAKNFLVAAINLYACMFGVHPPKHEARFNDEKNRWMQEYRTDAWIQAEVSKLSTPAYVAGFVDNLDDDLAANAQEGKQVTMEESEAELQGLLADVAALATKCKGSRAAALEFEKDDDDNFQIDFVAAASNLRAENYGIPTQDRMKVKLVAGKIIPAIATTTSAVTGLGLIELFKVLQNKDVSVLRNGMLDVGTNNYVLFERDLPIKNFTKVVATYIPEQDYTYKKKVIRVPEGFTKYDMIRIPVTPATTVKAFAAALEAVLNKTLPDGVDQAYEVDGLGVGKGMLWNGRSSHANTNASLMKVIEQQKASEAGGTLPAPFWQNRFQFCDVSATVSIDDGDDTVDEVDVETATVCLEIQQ
As to the kind of experiment: Leishmania donovani Ubiquitin Activating Enzyme (LdE1). The assay is classed as functional. The following applies: 30 µM.

The target of assay [3] is T2, Aspartate--tRNA(Asp/Asn) ligase (Mycobacterium tuberculosis (strain ATCC 25618 / H37Rv)) (UniProt P9WFW3). Also: in the data most compounds retested in dose-response had high values.
T2 sequence (whole entry): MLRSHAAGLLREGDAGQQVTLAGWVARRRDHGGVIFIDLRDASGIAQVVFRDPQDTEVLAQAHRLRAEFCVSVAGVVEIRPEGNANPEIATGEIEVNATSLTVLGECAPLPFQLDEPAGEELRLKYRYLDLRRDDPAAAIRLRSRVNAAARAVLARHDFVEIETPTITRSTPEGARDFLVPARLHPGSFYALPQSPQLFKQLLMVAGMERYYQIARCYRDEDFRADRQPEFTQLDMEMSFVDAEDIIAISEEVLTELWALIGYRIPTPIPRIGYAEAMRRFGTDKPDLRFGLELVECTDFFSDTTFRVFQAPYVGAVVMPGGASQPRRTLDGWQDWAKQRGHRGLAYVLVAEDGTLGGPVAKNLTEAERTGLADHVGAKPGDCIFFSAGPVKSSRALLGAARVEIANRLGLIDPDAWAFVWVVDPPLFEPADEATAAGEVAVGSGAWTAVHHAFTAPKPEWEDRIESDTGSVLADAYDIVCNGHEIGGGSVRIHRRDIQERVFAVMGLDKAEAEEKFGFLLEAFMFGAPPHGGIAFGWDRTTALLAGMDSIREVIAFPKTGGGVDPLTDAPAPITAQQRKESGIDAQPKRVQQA
Nature of the assay: Assay for Asp RNA synthetase-1 from Mycobacterium tuberculosis. The assay is classed as functional. The settings on record: 30 µM.

The target of assay [4] is AMP-activated protein kinase, AMPK (Homo sapiens) (UniProt P54646+O43741+P54619+Q9UGJ0+Q9Y478+Q13131+Q9UGI9). Nature of the assay: AMP-dependent Kinase enzyme assay. An in vitro enzyme assay that detects ADP turnover that is directly proportional to AMPK activity. This uses naive AMPK that is activated during the assay with MK-8722. The assay is classed as functional. The settings on record: 30 µM.

Assay [5] deals with Sialic acid-binding Ig-like lectin 9 (Homo sapiens) (UniProt Q9Y336). As to the kind of experiment: Hs-Siglec9 ALPHAscreen SOP 20170721. The settings on record: 10 µM.
Another assay has as its system Trypanosoma cruzi. Nature of the assay: Trypanosoma cruzi phosphomannomutase and mannose-1-phosphate guanylyltransferase assay. The assay is classed as functional. The following applies: 10 µM.
For assay [6], the target named is T3, Arginase-2, mitochondrial (Homo sapiens) (UniProt P78540).
T3 sequence (whole entry): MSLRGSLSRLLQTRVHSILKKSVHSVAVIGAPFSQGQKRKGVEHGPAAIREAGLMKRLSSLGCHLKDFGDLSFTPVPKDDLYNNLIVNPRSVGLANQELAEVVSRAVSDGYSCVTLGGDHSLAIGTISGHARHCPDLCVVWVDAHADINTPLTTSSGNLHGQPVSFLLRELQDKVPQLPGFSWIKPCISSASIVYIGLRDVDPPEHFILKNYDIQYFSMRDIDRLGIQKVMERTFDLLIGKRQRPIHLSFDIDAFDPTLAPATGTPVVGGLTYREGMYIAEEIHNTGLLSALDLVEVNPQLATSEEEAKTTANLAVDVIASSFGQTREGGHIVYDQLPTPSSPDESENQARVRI
As to the kind of experiment: in vitro enzyme assay to detect the production of urea directly proportional to the activity of Arginase II. Also: in the data most compounds retested in dose-response had high values. In kind it is functional. The following applies: 33.3 µM.

Assay [7] concerns the target T4, Proteasome subunit beta (Trypanosoma cruzi) (UniProt O96673).
T4 sequence (whole entry): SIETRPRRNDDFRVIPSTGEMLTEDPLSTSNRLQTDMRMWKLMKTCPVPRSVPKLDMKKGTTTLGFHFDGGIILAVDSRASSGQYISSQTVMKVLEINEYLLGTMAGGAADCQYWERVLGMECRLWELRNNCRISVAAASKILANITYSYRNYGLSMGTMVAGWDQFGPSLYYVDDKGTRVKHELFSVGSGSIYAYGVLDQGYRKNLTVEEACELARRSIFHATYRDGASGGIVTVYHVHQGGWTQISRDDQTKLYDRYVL
As to the kind of experiment: Trypanosoma cruzi proteasome chymotrypsin-like activity (TcProtChymo) assay. Also: in the data most compounds retested in dose-response had high values. The assay is classed as functional. The settings on record: 9.37 µM.

For the next assay, the species on record is Homo sapiens. Nature of the assay: To identify inhibition of the IFN signalling (Jak-Stat) pathway via expression of an eGFP reporter gene under the control of an IFN-stimulated response element (ISRE) containing MxA promoter. The assay is classed as functional. The settings on record: 30 µM.
Assay [8] has as its target Shiga toxin 2 (Escherichia coli O157:H7) (UniProt P09385+P09386). As to the kind of experiment: E. coli 0.157:H7 Shiga Toxin SOP - stx2 screening assay. The assay is classed as functional. The following applies: 30 µM.
In assay [9] the target is T5, Tyrosyl-tRNA synthetase, putative (Trypanosoma cruzi (strain CL Brener)) (UniProt Q4DSP6).
T5 sequence (whole entry): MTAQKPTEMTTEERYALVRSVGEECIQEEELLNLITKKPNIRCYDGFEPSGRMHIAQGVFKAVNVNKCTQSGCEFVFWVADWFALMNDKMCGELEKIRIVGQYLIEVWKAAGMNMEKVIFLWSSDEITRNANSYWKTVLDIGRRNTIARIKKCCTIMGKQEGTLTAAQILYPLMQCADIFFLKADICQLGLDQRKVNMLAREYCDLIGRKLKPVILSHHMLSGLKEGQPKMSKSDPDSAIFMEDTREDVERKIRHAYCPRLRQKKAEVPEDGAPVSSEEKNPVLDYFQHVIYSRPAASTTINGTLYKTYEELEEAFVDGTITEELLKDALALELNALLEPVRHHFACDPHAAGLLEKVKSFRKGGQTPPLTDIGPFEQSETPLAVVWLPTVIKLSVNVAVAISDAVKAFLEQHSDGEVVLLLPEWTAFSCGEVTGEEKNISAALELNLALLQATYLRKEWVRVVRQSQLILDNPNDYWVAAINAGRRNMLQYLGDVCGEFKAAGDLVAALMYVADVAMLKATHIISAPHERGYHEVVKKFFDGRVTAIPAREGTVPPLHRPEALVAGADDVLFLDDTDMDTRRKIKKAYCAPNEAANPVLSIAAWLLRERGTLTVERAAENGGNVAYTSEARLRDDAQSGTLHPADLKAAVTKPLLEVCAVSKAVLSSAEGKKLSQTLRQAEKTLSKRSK
As to the kind of experiment: Trypanosoma cruzi tyrosyl tRNA synthetase (TcYRS) _High Tyrosine SOP. Also: in the data most compounds retested in dose-response had high values. The settings on record: 30 µM. The assay is classed as functional.

The target of assay [10] is T5, Tyrosyl-tRNA synthetase, putative (Trypanosoma cruzi (strain CL Brener)). Nature of the assay: Trypanosoma cruzi tyrosyl tRNA synthetase (TcYRS) SOP. The assay is classed as functional. The settings on record: 30 µM.
Assay [11] concerns the target Chromo domain-containing protein 1 (Saccharomyces cerevisiae (strain ATCC 204508 / S288c) (Baker's yeast)) (UniProt P32657). Nature of the assay: ScCHD-1 Enzyme Inhibition Assay. Also: in the data most compounds retested in dose-response had high values. The assay is classed as functional. The following applies: 30 µM.

For some of these results: Measured potencies and affinities stand elsewhere.

Chromo domain-containing protein 1 (Saccharomyces cerevisiae (strain ATCC 204508 / S288c) (Baker's yeast)), sequence (P32657 whole entry, the tested form may be a part): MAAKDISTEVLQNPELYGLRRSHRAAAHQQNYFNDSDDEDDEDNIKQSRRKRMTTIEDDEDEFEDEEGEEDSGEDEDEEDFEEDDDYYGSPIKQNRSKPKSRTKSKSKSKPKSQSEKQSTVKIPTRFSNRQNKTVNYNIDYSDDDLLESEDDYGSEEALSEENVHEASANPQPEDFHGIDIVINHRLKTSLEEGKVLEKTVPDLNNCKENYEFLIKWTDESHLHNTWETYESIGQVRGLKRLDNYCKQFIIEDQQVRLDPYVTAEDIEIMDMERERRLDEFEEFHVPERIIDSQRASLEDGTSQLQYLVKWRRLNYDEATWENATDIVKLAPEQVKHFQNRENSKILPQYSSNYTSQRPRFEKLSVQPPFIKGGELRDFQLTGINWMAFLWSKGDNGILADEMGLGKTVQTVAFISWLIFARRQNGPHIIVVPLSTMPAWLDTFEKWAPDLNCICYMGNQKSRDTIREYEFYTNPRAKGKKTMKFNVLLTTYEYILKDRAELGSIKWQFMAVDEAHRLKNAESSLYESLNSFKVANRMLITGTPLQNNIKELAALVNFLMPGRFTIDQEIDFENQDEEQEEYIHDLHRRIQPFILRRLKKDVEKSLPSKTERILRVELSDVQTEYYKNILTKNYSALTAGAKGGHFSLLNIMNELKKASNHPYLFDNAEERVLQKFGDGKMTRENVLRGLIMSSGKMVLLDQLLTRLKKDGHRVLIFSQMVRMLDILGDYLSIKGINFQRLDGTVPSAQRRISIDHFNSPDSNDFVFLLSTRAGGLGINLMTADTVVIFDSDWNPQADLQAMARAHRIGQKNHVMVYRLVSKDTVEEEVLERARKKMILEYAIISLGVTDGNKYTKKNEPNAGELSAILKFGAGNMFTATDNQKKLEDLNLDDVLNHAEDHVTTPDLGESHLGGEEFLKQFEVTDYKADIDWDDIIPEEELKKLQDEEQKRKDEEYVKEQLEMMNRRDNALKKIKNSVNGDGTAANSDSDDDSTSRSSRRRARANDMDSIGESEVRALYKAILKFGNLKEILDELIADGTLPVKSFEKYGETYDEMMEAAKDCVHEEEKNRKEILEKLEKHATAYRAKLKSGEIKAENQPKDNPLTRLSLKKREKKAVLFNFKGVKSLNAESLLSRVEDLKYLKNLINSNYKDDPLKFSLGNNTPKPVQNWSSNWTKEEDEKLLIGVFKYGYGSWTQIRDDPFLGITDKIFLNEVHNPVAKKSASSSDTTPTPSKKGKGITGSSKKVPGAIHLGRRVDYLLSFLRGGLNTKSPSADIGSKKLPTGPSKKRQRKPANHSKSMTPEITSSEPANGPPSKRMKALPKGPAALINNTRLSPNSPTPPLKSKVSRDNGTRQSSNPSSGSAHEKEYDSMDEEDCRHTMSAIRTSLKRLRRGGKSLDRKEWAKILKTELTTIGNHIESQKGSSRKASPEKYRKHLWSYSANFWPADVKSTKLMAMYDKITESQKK
Protein translocase subunit SecA (Escherichia coli (strain K12)), sequence (P10408 whole entry): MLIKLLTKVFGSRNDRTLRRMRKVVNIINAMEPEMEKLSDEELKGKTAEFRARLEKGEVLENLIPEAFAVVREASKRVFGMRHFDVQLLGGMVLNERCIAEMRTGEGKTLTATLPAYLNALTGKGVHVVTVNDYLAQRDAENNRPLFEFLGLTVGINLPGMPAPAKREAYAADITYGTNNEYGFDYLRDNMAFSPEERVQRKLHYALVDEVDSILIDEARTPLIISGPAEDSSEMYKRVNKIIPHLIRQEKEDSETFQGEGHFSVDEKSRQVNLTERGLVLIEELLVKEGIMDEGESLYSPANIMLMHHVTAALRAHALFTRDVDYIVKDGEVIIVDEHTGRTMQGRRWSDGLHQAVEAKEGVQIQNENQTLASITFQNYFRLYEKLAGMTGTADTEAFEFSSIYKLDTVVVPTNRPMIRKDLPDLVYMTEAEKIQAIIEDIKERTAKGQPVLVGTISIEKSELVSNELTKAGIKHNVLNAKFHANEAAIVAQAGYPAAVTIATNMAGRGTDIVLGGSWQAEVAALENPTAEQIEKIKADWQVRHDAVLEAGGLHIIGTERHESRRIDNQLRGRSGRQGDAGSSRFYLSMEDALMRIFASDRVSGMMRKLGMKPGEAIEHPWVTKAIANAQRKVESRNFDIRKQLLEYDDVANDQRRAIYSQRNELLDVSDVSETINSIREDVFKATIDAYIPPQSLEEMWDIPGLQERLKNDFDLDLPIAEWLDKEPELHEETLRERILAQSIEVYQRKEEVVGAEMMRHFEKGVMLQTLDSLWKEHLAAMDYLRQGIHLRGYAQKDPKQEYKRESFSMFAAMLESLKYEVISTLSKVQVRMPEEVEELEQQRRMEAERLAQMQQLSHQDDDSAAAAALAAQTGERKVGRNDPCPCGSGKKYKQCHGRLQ
Sialic acid-binding Ig-like lectin 9 (Homo sapiens), sequence (Q9Y336 whole entry): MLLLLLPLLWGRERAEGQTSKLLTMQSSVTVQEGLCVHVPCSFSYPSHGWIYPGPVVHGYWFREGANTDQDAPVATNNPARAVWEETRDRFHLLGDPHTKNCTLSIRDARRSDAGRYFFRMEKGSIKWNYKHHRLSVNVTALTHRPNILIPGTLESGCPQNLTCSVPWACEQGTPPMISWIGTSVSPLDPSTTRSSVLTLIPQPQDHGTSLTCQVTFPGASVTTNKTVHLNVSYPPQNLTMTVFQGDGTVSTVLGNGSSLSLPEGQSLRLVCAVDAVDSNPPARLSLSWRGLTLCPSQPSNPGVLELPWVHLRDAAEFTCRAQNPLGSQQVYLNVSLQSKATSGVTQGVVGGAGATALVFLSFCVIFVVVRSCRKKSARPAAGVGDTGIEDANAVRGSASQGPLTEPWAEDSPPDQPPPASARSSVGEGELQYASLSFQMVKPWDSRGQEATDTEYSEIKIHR

With `Cc1noc(C)c1CN1C[C@H](OCC2CC2)[C@H]2OCCC[C@H]21`, the Percent Effect in [1] was -4.83%; in assay [2], 8.11%; in [3], -3.74%; in assay [4] it was -3.37%; in assay [5], 5.64%; with Trypanosoma cruzi, 0.293%. For the same compound, the Percent Effect in [6] was 4.71%; in [7] it was 8.84%; in the assay listed under Homo sapiens, -6.54%; in assay [8], -3.9%; in [9], 7.53%; in assay [10] it was 11.1%. Besides, the Percent Effect in assay [11] was -10.2%.

`Cc1ccc(N2CCO[C@H]3CN(Cc4cnn(C)c4)C[C@H]32)nn1`: the Percent Effect in [1] was -2.13%; in assay [2] it was -2.7%; in assay [3] it was -2.15%; in [4], 0.154%; in [5], -4.13%; in the assay with Trypanosoma cruzi, -6.55%. For the same compound, the Percent Effect was 4.78% in [6]; 18.4% in assay [7]; 0.179% in the assay filed under Homo sapiens; -2.36% in assay [8]; 6.49% in assay [9]; 10.3% in assay [10]. Also, the Percent Effect in assay [11] is 2.29%.

`O=C1CC2(CCN(Cc3ccccn3)C2)CN1c1cncnc1` (configuration not stated): the Percent Effect in assay [1] was -0.821%; in assay [2], 0%; in assay [3], -1.45%; in [4], 2.73%; in assay [5], -3.03%; in the assay on Trypanosoma cruzi, -1.66%. Further, the Percent Effect was 0.319% in [6]; 16.1% in [7]; -0.29% in the assay filed under Homo sapiens; -1.07% in [8]; 2.16% in assay [9]; 5.13% in assay [10]. The Percent Effect in assay [11] was determined as 5.33%.

For the compound `COCCN1CCC2(COCc3cnc(N4CCOCC4)nc32)C1` (configuration not stated), the Percent Effect in [1] was -9.09%; in [2] it was 2.67%; in assay [3], -3.07%; in assay [4], 7.61%; in assay [5] it was -2.45%; with Trypanosoma cruzi, -5.91%. The Percent Effect in [6] was -2.1%; in assay [7], 2.03%; in the assay filed under Homo sapiens, 21.1%; in [8] it was -12%; in assay [9], -4.25%; in assay [10] it was -1.28%. The Percent Effect in assay [11] was -8.27%.
